According to ChEMBL document CHEMBL4513216, “Probing the Open Global Health Chemical Diversity Library for Multistage-Active Starting Points for Next-Generation Antimalarials” (ACS Infect Dis, 2020):
In all, about 69,000 compounds went through this assay and about 8,600 (12%) showed an effect of 50% or more. The sample as a whole holds a higher share of strong results than the screen did.

System: Plasmodium berghei
Assay: Screen against P. berghei liver stage (PbLuc), transformed with Luciferase, at 10uM
Type: functional, HepG2
Conditions: tested at 10 uM

Compound | INHIBITION
CCCn1nccc1NC(=O)CN1CCOC(Cn2cc(C)cn2)C1 (stereo not given) | 21.9%
Cc1nc(COC[C@@H]2CCC[C@@]23CNCCO3)cs1 | 48.9%
Cc1ccc(CS(=O)(=O)NCc2ccco2)cc1 | 52.1%
CCN1CCN(c2ccccc2NC(=O)N(C)C2CCSC2)CC1 (stereo not given) | 74.9%
Fc1ccc(CNCCn2cccn2)cc1F | 26.9%
COCc1ccc(C(=O)N(CCC#N)Cc2ccccn2)cc1 | 44%
COc1ncc(NCc2ccsc2)cc1C(N)=O | 32.2%
O=C(C1CCCC1)N1CCC2(CC1)COCCN2CC1CC1 | 39.1%
COc1cc([C@@H]2N[C@H](c3nccs3)Cc3ccsc32)cc(OC)c1OC | 47.2%
CN(CC(=O)Nc1ccccc1C(=O)NC1CC1)Cc1ccccc1Cl | 8.08%
C[C@@H]1CN2C[C@H](O)CC2CN1Cc1ccc2nccnc2c1 (stereo not given in full) | 28.5%
Cc1cc(C(=O)CN(Cc2cccnc2)CC2CCCO2)c(C)[nH]1 (stereo not given) | 10.7%
Cn1cc(CN2C[C@@H]3COC[C@]3(COc3ccc(C#N)cn3)C2)cn1 | -43.2%
O=C(C1CC1)N1C[C@@H](F)[C@@H](OCc2nc3ccccc3o2)C1 | 13.1%
COCC(=O)N1CCCCC1c1ccnc(Nc2cnccn2)n1 (stereo not given) | -26.2%
O=C(c1ccnnc1)N1CCN2C[C@H](OCc3cccnc3)C[C@H]2C1 | 26.4%
CC1CCN(c2nc3cn(-c4ccc5c(c4)OCO5)c(=O)c-3c[nH]2)CC1 | 23.5%
NC(=O)NCC1CCCCN1Cc1nc(-c2ccco2)no1 (stereo not given) | -31.1%
CC(C)(C)c1nc(CN(Cc2cccs2)CC2CCCO2)no1 (stereo not given) | 11.2%
Cc1cc(C)cc(C(=O)N2CCCN(CC(N)=O)CC2)c1 | 0.348%
NC(=O)c1cccnc1N1CCN(c2ncnc3c2CCNC3)CC1 | 31.7%
CC(NCc1cnc(C2CCC2)s1)c1cccc(-n2cccn2)c1 (stereo not given) | 75.3%

Compound | INHIBITION
Cc1nccn1CCC1CCN(C(=O)C2CC3(CCNCC3)CN2)CC1 (stereo not given) | 33.9%
CCCc1nnc(NC(=O)N2CCCC(NC(C)=O)C2)s1 (stereo not given) | 17%
Cc1cccc(-c2nccn2C2CC(=O)N(C(C)C)C2)n1 (stereo not given) | 25.9%
CC(C)c1ccc(/C=C/CC(=O)NC2CCN(C(N)=O)CC2)cc1 | 83.5%
COc1cn(CC(N)=O)c(CSc2nccc(C)n2)cc1=O | 64.3%
Cc1cccc(CN2CCC3(CC2)COC(COCC2CC2)C3)n1 (stereo not given) | 43%
OC(COCc1ccccc1)CN1CCC(Cn2cccn2)CC1 (stereo not given) | 43.5%
CCn1cc(NC(=O)c2cccc(OCC(F)(F)F)n2)cn1 | 51.5%
O=C(C1CCOCC1)N1C[C@@H]2CN(Cc3ccsc3)CCO[C@@H]2C1 | 22.9%
CN(C)C(=O)C1CN(c2ncccn2)CCN1C (stereo not given) | 25.8%
Cc1n[nH]c(C2CN(Cc3nnc(C4CCC4)o3)CCO2)n1 (stereo not given) | 0.914%
CC(C)c1ccc(CC(=O)N2CCCC3(CN(C)C(=O)O3)C2)cc1 (stereo not given) | 24.3%
Cc1csc(N2CCCN(CCC(=O)NC(N)=O)CC2)n1 | 9.54%
CCN1CCOCC2(CCCN(C(=O)c3conc3C)C2)C1 (stereo not given) | 12.4%
Cc1cc(S(C)(=O)=O)c(C)c(S(=O)(=O)NC2CCCC2)c1 | -1.28%
COCCN1CCC(c2cncc(-c3cccc(Cl)c3)n2)CC1 | -5.71%
CCN(Cc1ccncc1)C(=O)CCn1c(C)cc2ccccc21 | 14.9%
Cc1cc(Cl)ccc1S(=O)(=O)NCC(C)N1CCN(C)CC1 (stereo not given) | 68.3%
Cc1ncc(CN2CCOC(c3ccc(-c4cc[nH]n4)cn3)C2)s1 (stereo not given) | 19.6%
Cc1noc(CCCc2nc(C3CCOC3)no2)n1 (stereo not given) | 5.87%
COc1cccc2c1OCC(Cc1cc(C(=O)N3CCCC3)ccn1)C2 (stereo not given) | 57.2%
Cc1noc(C(C)N2CCN(CC(=O)N3CCCC3)CC2)n1 (stereo not given) | 8.99%

Compound | INHIBITION
CN1C(=O)C(c2ccccc2)CC12CCN(CCOCCO)CC2 (stereo not given) | -26.4%
CCN1C(=O)CCC12CCCN(Cc1nccs1)C2 (stereo not given) | 46.2%
Cc1cc(C)n(CC2CN(Cc3cccnc3)CCO2)n1 (stereo not given) | 18.7%
CCCN(C)CC1CCN(c2ccc(Br)c(C)n2)C1 (stereo not given) | 74.8%
CN1C(=O)[C@@H]2CC[C@H]1CN(c1ncnc3ccsc13)C2 | -15.1%
c1cc(CN2CC[C@H]3C[C@H](c4nc(C5CC5)cs4)O[C@@H]3C2)ccn1 | 67.5%
Cc1nccn1-c1ccc(CNC(=O)c2ccc(O)nc2)cn1 | 38.3%
COCCN1CCOCC2(C1)CN(C(=O)c1conc1C)CCO2 (stereo not given) | 53.4%
CCS(=O)(=O)NCCCn1ncc2c(C)cccc21 | 4.35%
CN(C)CCN1C[C@@H]2CN(S(=O)(=O)c3ccccc3)C[C@@H]2C1=O | 53.9%
CCOc1nnc(CN2CCN(CCOC)CC2)s1 | 53.4%
Cc1cnc(N2CCOC3(CCCN(CC(=O)N(C)C)C3)C2)nc1 (stereo not given) | -29.8%
CCN(Cc1ccccc1O)CC1(C)Cc2c(N)nc(N)nc2O1 (stereo not given) | 16.7%
CC(=O)N1CCc2c(nc(N(C)C)nc2N(C)CCCC2CCCO2)C1 (stereo not given) | 21.7%
COCc1ccc(C(=O)N2CC[C@H](O)[C@@H](n3ccnc3)CC2)cc1 | -6.3%
O=C(Nc1nccs1)c1csc(NC2CCCC2)n1 | 80.9%
Cc1ccc(S(=O)(=O)c2ncccc2CN2CCCC2)cc1 | 42.4%
CCCS(=O)(=O)N1CCN(c2cc(-n3cnc(C)c3C)ncn2)CC1 | 27.2%
CNC(=O)[C@@H]1C[C@H]2CN(Cc3nccs3)C[C@H]2N1C | 46.6%
CN(C)C(=O)N1CC[C@@H](O)[C@@H]1Cc1cnn(C)c1 | 19.5%
Cc1ccc(N2CCC3(CCN(C(=O)c4ccccn4)CC3)CC2)nn1 | 0.72%
